# Results with a measured potency or affinity are listed apart. Calls of active or inactive are those of the source. No rule for the calls is given here.
# Assay: cytotoxicity in HEK293 cells, dose response, cytotoxicity control, cell-based, plate reader, cherry-pick (AID 651899);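 also: cells exposed to compound for 48 hours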
row,Compound,outcome
1,CCc1nn(CCCC(=O)N(C)Cc2ccccc2)c(=O)c2cc3occc3n12,inactive
2,O=C(O)CN1C(=O)/C(=C\c2cc(Br)ccc2OCc2ccc([N+](=O)[O-])cc2)SC1=S,inactive
3,CCOC(=O)CNC(=O)c1sc2ncnc(N3CCc4ccccc4C3)c2c1C,inactive
4,O=C(CSc1n[nH]c(-c2cccnc2)n1)Nc1ccnc2ccccc12,inactive
5,COc1ccc(NC(=O)c2cnc(C)cn2)cc1-n1cnnn1,inactive
6,Cc1c(OC(C)C(=O)NCC2CCC(C(=O)O)CC2)ccc2c1oc(=O)c1ccccc12 (stereo unspecified),inactive
7,O=C(C[C@H]1C[C@@H]2c3cc(NC(=O)c4cccnc4)ccc3O[C@@H]2[C@@H](CO)O1)NCC(F)(F)F,inactive
8,Cc1nc2c(C(=O)N3CCN(c4ccccn4)CC3)cnn2c(C)c1Cc1cccc(Cl)c1,inactive
9,COc1cc(-c2nc3ccccc3nc2-c2ccc(O)c(OC)c2)ccc1O,inactive
10,COc1ccc(Cc2c(-c3ccc(OC)c(OC)c3)nc3ccc(C)cn23)c(C)c1,inactive
11,N#Cc1ccc(-c2ccc3c(c2)[C@@H]2[C@@H](CCN2C(=O)c2ccc(F)cc2)[C@@H](CO)N3)cc1,inactive
12,COc1ccccc1-c1cc(C(F)(F)F)nc(S(=O)(=O)CCCC(=O)O)n1,inactive
13,C#CCSc1nnc(-c2sc(-c3ccccc3)nc2C)n1C,inactive
14,CCn1c(=O)c(=O)n(CC)c2cc(S(=O)(=O)Nc3cc(C)ccc3C)ccc21,inactive
15,COc1ccc(CCNC(=O)c2cnc3n(c2=O)CCS3)cc1OC,inactive
16,O=C(O)CSc1ncnc2scc(-c3ccc(Br)cc3)c12,inactive
17,CN(C(=O)CSc1nc2ccccc2c(=O)n1-c1ccccc1Cl)C1CCS(=O)(=O)C1 (stereo unspecified),inactive
18,COc1ccc(C(=O)Nc2cccc(NC(=O)c3cccs3)c2)cc1,inactive
19,CCc1nn(CC(=O)N2CCN(Cc3ccc4c(c3)OCO4)CC2)c(=O)c2cc3occc3n12,inactive
20,Fc1ccc(-c2ccc3c(c2)C2CC3CCN2)cc1 (stereo unspecified),inactive
21,CN1c2ccc(-c3cccc(F)c3)cc2[C@@H]2[C@@H](CCN2C(=O)c2ccncc2)[C@H]1CO,inactive
22,O=C(CSc1nncs1)N1c2ccccc2Sc2ccccc21,inactive
23,Cc1nc2nc(SCC(=O)NCCCN3CCOCC3)nn2c(C)c1Cc1ccccc1,inactive
24,CCN(CC)S(=O)(=O)c1ccc(NC(=O)c2ccc(Cl)nc2)cc1,inactive

row,Compound,outcome
1,CC(C)n1c(N2CCN(C(=O)c3cccs3)CC2)nc2ccccc21,inactive
2,Cc1cccc(C2c3[nH]c4ccccc4c3CCN2C(=O)CN2CCOC2=O)n1 (stereo unspecified),inactive
3,CC1CN(C(=O)Nc2ccc3snnc3c2)c2ccccc21 (stereo unspecified),inactive
4,COc1ccc(C(=O)C2CCCN(C(=O)c3ccc(C(C)=O)s3)C2)c(C)c1 (stereo unspecified),inactive
5,Cc1c2cnn(CC(=O)NCc3ccccn3)c(=O)c2c(C)n1Cc1ccc(Cl)cc1,inactive
6,O=C(Nc1ncc2c(n1)CC(c1ccco1)CC2=O)c1ccccc1 (stereo unspecified),inactive
7,O=C(Nc1cccnc1)c1ccc(N2CCCC2)c([N+](=O)[O-])c1,inactive
8,CC(=O)c1ccc(C(=O)NC2CCCN(Cc3ccccc3F)C2)s1 (stereo unspecified),inactive
9,COc1cccc(-c2ccc3c(c2)[C@H]2[C@H](CCN2C(=O)C2CCC2)[C@@H](CO)N3)c1,inactive
10,CN1c2ccc(-c3cccc(F)c3)cc2[C@H]2[C@H](CCN2C(=O)c2ccc3c(c2)OCO3)[C@H]1CO,inactive
11,CC(C)(C)c1cc(C(=O)Nc2cccnc2)cc(C(=O)Nc2cccnc2)c1,inactive
12,O=C(c1cccc(F)c1)N1CC[C@@H]2[C@@H](CO)Nc3ccc(-c4cccc(F)c4)cc3[C@@H]21,inactive
13,CCOC(=O)C1CCN(C(=O)Nc2ccc3snnc3c2)CC1,inactive
14,O=C(c1ccccc1F)N1CC[C@@H]2[C@H]1c1cc(Br)ccc1N[C@@H]2CO,inactive
15,CN1c2ccc(-c3cccc(F)c3)cc2[C@H]2[C@H](CCN2C(=O)c2ccncc2)[C@@H]1CO,inactive
16,O=C(Nc1ccc(Cl)c(-c2nc3ccccc3[nH]2)c1)c1cccnc1,inactive
17,O=C(C[C@@H]1C[C@@H]2c3cc(NC(=O)c4cccnc4)ccc3O[C@@H]2[C@@H](CO)O1)NCCc1ccccc1,inactive
18,C/C=C(/C)C(=O)OC(C)(C)[C@@H]1Cc2c(ccc3ccc(=O)oc23)O1,inactive
19,COc1ccc(C2c3c(oc4ccc(Cl)cc4c3=O)C(=O)N2CCN2CCOCC2)cc1 (stereo unspecified),inactive
20,O=C(C[C@@H]1C[C@@H]2c3cc(NC(=O)c4cccnc4)ccc3O[C@@H]2[C@@H](CO)O1)NCc1cccc(F)c1,inactive
21,O=C(c1ccncc1)N1CC[C@H]2[C@H](CO)Nc3ccc(Br)cc3[C@H]21,inactive
22,CCc1c(C(=O)NCCc2ccc(OC)c(OC)c2)[nH]c(C)c1C(C)=O,inactive
23,Cc1nc(=O)c(-c2ccccc2)c(C)n1-c1ccc(Br)cc1,inactive
24,COCC(=O)N1CC[C@@H]2[C@@H](CO)N(C)c3ccc(-c4ccc(F)cc4)cc3[C@@H]21,inactive

row,Compound,outcome
1,O=C(c1ccncc1)N1CC[C@@H]2[C@@H](CO)Nc3ccc(Br)cc3[C@@H]21,inactive
2,COC(=O)C1CCN(C(c2ccc(OC)c(OC)c2)c2sc3nc(C)nn3c2O)CC1 (stereo unspecified),inactive
3,O=C(COc1ccc2ccc(=O)oc2c1)N1CCN(c2ccc(F)cc2)CC1,inactive
4,CCCOc1ccc2c3c(c(=O)oc2c1OCCC)CCC3,inactive
5,CCc1c(C)nc2ncnn2c1Nc1ccc(C#N)c(Cl)c1,inactive
6,COc1ccc(Cn2ccc(=O)c(Cc3c(Cl)cccc3Cl)c2C)cc1,inactive
7,CC(=O)c1ccc(N2CCN(C(=O)c3ccc4c(c3)OCO4)CC2)cc1,inactive
8,CN1c2ccc(-c3cccc(F)c3)cc2[C@H]2[C@H](CCN2C(=O)C2CCOCC2)[C@H]1CO,inactive
9,COc1ccc(C(=O)Nc2ccc(Cn3ccnc3)cc2)cc1OC,inactive
10,CC1Cc2nc(SCC(=O)N3CCOCC3)n(-c3ccccc3)c(=O)c2S1 (stereo unspecified),inactive
11,CC1(C)CC(=O)C=C(c2ccc3ncccc3c2)C1,inactive
12,Cn1ncc2cc3c(Nc4ccc(Cl)cc4)cccc3nc21,inactive
13,O=C(Cc1ccccc1)N1CC[C@@H]2[C@H]1c1cc(Br)ccc1N[C@@H]2CO,inactive
14,Cc1nc(-c2cccnc2)sc1C(=O)Nc1cccc(C(F)(F)F)c1,inactive
15,COc1cc(-c2n[nH]c(=S)n2-c2cccc(C(F)(F)F)c2)cc(OC)c1OC,inactive
16,O=C(NCc1ccco1)c1ccc(-c2ccc3nccn3c2)cc1,inactive
17,CC(=O)c1ccc(N2CCN(C(=O)Cc3ccccc3)CC2)c(F)c1,inactive
18,Cc1nc2nc(SCC(=O)NCc3ccco3)nn2c(C)c1Cc1ccccc1,inactive
19,Cc1ccc(-c2nnc(N3CCN(C(=O)CSc4ncn[nH]4)CC3)c3ccccc23)cc1,inactive
20,Cc1cc(/C=C(/C#N)C(=O)Nc2ccccc2)c(C)n1-c1cccnc1,inactive
21,COc1cc(-c2n[nH]c(=S)n2Cc2ccccc2)cc(OC)c1OC,inactive
22,Cc1nc2nc(SCC(=O)N3CCOCC3)nn2c(C)c1Cc1c(F)cccc1Cl,inactive
23,CO[C@H]1CN(C)C(=O)c2ccc(NC(C)=O)cc2OC[C@@H](C)N(C(=O)C2CCCCC2)C[C@H]1C,inactive
24,O=C(c1ccncc1)N1CC[C@@H]2[C@H]1c1cc(Br)ccc1N[C@@H]2CO,inactive

row,Compound,outcome
1,O=C(Nc1cccnc1)c1ccc(Cl)c(Cl)c1,inactive
2,COc1ccc(Cc2c(-c3ccc(OC)c(OC)c3)nc3c(C)cc(Br)cn23)c(C)c1,inactive
3,O=C(C1CCOCC1)N1CC[C@@H]2[C@H]1c1cc(Br)ccc1N[C@@H]2CO,inactive
4,COCCNC(=O)C[C@H]1CC[C@@H]2[C@@H](COc3ccc(NC(=O)Nc4cccc(F)c4)cc3C(=O)N2C)O1,inactive
5,CCCCN1C(=O)c2ccc(C(=O)Nc3cccnc3)cc2C1=O,inactive
6,COc1cc(-c2n[nH]c(=S)n2C(C)c2ccccc2)cc(OC)c1OC (stereo unspecified),inactive
7,CC1=C(C#N)C(c2cccnc2)C2=C(CC(c3ccc(Cl)cc3)CC2=O)N1 (stereo unspecified),inactive
8,O=C(c1ccc(S(=O)(=O)Nc2ccccc2F)cc1)N1CCN(c2ccccc2O)CC1,inactive
9,Cc1c(OC(C)C(=O)NCc2ccccn2)ccc2c3c(c(=O)oc12)CCC3 (stereo unspecified),inactive
10,O=C(C[C@@H]1C[C@H]2c3cc(NC(=O)c4cccnc4)ccc3O[C@H]2[C@@H](CO)O1)NCc1cc(F)ccc1F,inactive
11,COC(=O)C1C(=O)C=C(Nc2ccc(F)cc2)CC1c1ccc(OC)cc1 (stereo unspecified),inactive
12,CCOc1ccc(CCNC(=O)c2cnc(C)cn2)cc1OCC,inactive
13,Cc1ccccc1-n1c(SCC(=O)N(C)C2CCS(=O)(=O)C2)nc2ccccc2c1=O (stereo unspecified),inactive
14,COc1cc2c(cc1NC(=O)c1cccnc1)CCCC2,inactive
15,O=C(C[C@H]1C[C@H]2c3cc(NC(=O)c4cccnc4)ccc3O[C@H]2[C@H](CO)O1)NCc1ccccn1,inactive
16,CC(=O)c1ccc(N2CCN(C(=O)c3ccc4nc[nH]c4c3)CC2)cc1,inactive
17,COc1ccc(F)cc1C(=O)C1CCCN(C(=O)c2ccc(C(C)=O)s2)C1 (stereo unspecified),inactive
18,CN1c2ccc(-c3cccc(F)c3)cc2[C@H]2[C@H](CCN2C(=O)c2ccncc2)[C@H]1CO,inactive
19,Clc1ccc(CSc2nnc(-c3cccnc3)o2)cc1,inactive
20,O=C(c1ccc(Br)s1)N1CCN(Cc2ccc3c(c2)OCO3)CC1,inactive
21,CC(=O)c1ccc(NC(=O)C2CC(=O)N(Cc3ccccc3)C2)cc1 (stereo unspecified),inactive
22,O=C(Nc1ccc2c(c1)[C@H]1C[C@@H](CC(=O)N3CCc4ccccc4C3)O[C@@H](CO)[C@H]1O2)c1cccnc1,inactive
23,C[C@@H]1CN([C@H](C)CO)C(=O)c2cc(C#Cc3cccnc3)cnc2O[C@H]1CN(C)S(C)(=O)=O,inactive
24,O=C(Nc1ncc2c(n1)CC(c1cccc(Cl)c1)CC2=O)c1ccco1 (stereo unspecified),inactive

# Source: PubChem BioAssay AID651899 (Broad Institute, 2012)
